Compounds without any hit were thinned out: in the full panel of roughly 83,000, 20% have a hit.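 In brief: 96-well plates, 48 h treatment, single concentration, percent growth endpoint.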 Active and inactive are the calls of the source. Rule for the calls: active = growth percent below 10; inactive = the rest.
Legend:
Test in all cases: NCI-60 one-dose screen, 48 h (100 = growth as untreated, 0 = no growth, -100 = all killed)
Settings in all cases: 10 µM unless noted
NCI-H23 lung = system: NCI-H23 lung
NCI-H226 lung = system: NCI-H226 lung
NCI-H322M lung = system: NCI-H322M lung
HOP-62 NSCLC = system: HOP-62 NSCLC
NCI-H460 lung = system: NCI-H460 lung
HOP-92 NSCLC = system: HOP-92 NSCLC
NCI-H522 lung = system: NCI-H522 lung
A549/ATCC NSCLC = system: A549/ATCC NSCLC
786-0 renal = system: 786-0 renal
COLO 205 colon = system: COLO 205 colon

Measured: growth

O=S(=O)(NCCNc1nccc(-c2c(-c3ccc(F)c(O)c3)nc3occn23)n1)c1ccccc1
inactive: NCI-H23 lung 55.1% | NCI-H226 lung 92.1% | NCI-H322M lung 72.7% | HOP-62 NSCLC 76.9% | NCI-H460 lung 29.7% | HOP-92 NSCLC 43.7% | NCI-H522 lung 55.2% | A549/ATCC NSCLC 45.8% | 786-0 renal 88.5% | COLO 205 colon 40.6%

O=C(Nc1ccc2cc3ccc(NC(=O)N4CCCCCC4)cc3nc2c1)N1CCCCCC1
inactive: NCI-H322M lung 31.4%
active: NCI-H23 lung -39% | NCI-H226 lung -58.5% | HOP-62 NSCLC -47.4% | NCI-H460 lung -55.6% | HOP-92 NSCLC -77.8% | NCI-H522 lung -70.4% | A549/ATCC NSCLC -11.3% | 786-0 renal -57.9% | COLO 205 colon -48.8%

O=C(O)CNC(=O)CN1C(=O)c2ccccc2C1=O
inactive: NCI-H23 lung 102% | NCI-H226 lung 89.1% | NCI-H322M lung 104% | HOP-62 NSCLC 88.3% | NCI-H460 lung 103% | HOP-92 NSCLC 97.4% | NCI-H522 lung 100% | A549/ATCC NSCLC 81.6% | 786-0 renal 98.4% | COLO 205 colon 104%

CCN(CC)CCOC(COc1cc(C)cc(C)c1)COc1cc(C)cc(C)c1
active: NCI-H460 lung 9.62% | COLO 205 colon -15.8%
inactive: NCI-H23 lung 37.9% | NCI-H226 lung 54.4% | NCI-H322M lung 48.7% | HOP-62 NSCLC 54.3% | HOP-92 NSCLC 22.7% | NCI-H522 lung 35.4% | A549/ATCC NSCLC 47.8% | 786-0 renal 44.9%

CC(c1ccccc1)n1ccnc1CO (stereo not given)
inactive: NCI-H23 lung 96.5% | NCI-H226 lung 100% | NCI-H322M lung 101% | HOP-62 NSCLC 105% | NCI-H460 lung 104% | HOP-92 NSCLC 66.5% | NCI-H522 lung 98.8% | A549/ATCC NSCLC 109% | 786-0 renal 105% | COLO 205 colon 106%

Cn1c(=O)c2[nH]c(CCCc3nc4c([nH]3)c(=O)n(C)c(=O)n4C)nc2n(C)c1=O
inactive: NCI-H23 lung 117% | NCI-H226 lung 105% | NCI-H322M lung 114% | HOP-62 NSCLC 97.4% | NCI-H460 lung 105% | HOP-92 NSCLC 101% | NCI-H522 lung 112% | A549/ATCC NSCLC 105% | 786-0 renal 107% | COLO 205 colon 111%

COc1cc(CCNc2nc3cc(N)cc(N)c3nc2-c2ccccc2)cc(OC)c1
inactive: NCI-H23 lung 19.3% | NCI-H226 lung 90.5% | NCI-H322M lung 23.8% | NCI-H460 lung 34.1% | A549/ATCC NSCLC 78.3%
active: HOP-62 NSCLC -35.1% | HOP-92 NSCLC -71.2% | NCI-H522 lung -65.1% | 786-0 renal -60% | COLO 205 colon -60.8%

Fc1ccc2nc3c(cc2c1)CSc1nnc(-c2ccc[nH]c2=S)n1N3
inactive: NCI-H23 lung 92.7% | NCI-H226 lung 93.3% | NCI-H322M lung 106% | HOP-62 NSCLC 93.3% | NCI-H460 lung 105% | HOP-92 NSCLC 78.1% | NCI-H522 lung 86.8% | A549/ATCC NSCLC 108% | 786-0 renal 89.7% | COLO 205 colon 115%

c1ccc(-c2nn(-c3ccccc3)[n+](-c3ccccc3-c3ccccc3)n2)cc1
active: NCI-H23 lung 5.14% | NCI-H460 lung 5.11% | HOP-92 NSCLC -24.4% | NCI-H522 lung -7.02% | COLO 205 colon -34.5%
inactive: NCI-H226 lung 28.1% | NCI-H322M lung 40.6% | HOP-62 NSCLC 32.6% | A549/ATCC NSCLC 17.3% | 786-0 renal 30.8%

COc1ccc(C2=NN(C(C)=O)C(c3cn(Cc4ccc(Cl)cc4)c4ccccc34)C2)cc1 (stereo not given)
inactive: NCI-H23 lung 73.3% | NCI-H226 lung 67.6% | NCI-H322M lung 83.1% | HOP-62 NSCLC 85.7% | NCI-H460 lung 86.9% | HOP-92 NSCLC 61.2% | NCI-H522 lung 69.5% | A549/ATCC NSCLC 64.6% | 786-0 renal 89.4% | COLO 205 colon 115%

COc1cc(C2CC(c3cccc(Nc4ccncc4)c3)=NN2c2ccccc2)cc(OC)c1OC (stereo not given)
active: NCI-H460 lung 4.66% | COLO 205 colon -52.5%
inactive: NCI-H23 lung 90% | NCI-H226 lung 96% | NCI-H322M lung 80.1% | HOP-62 NSCLC 59.6% | HOP-92 NSCLC 28.1% | NCI-H522 lung 77.3% | A549/ATCC NSCLC 44.9% | 786-0 renal 69.1%

COc1cccc(NC(=O)c2cccc(-c3cc(=O)c4c(OC)c(OC)c(OC)cc4o3)c2)c1
inactive: NCI-H23 lung 63.1% | NCI-H226 lung 63.3% | NCI-H322M lung 80.1% | HOP-62 NSCLC 59.5% | NCI-H460 lung 60.1% | HOP-92 NSCLC 41.9% | NCI-H522 lung 46.6% | A549/ATCC NSCLC 62.8% | 786-0 renal 68.9% | COLO 205 colon 68.3%

COc1ccc(NC(=O)c2sc3nc(C)c(C(=O)CCc4cccc(OC)c4)cc3c2N)cc1
active: NCI-H460 lung 1.32%
inactive: NCI-H23 lung 81.1% | NCI-H226 lung 89.7% | NCI-H322M lung 40.1% | HOP-62 NSCLC 70.8% | HOP-92 NSCLC 88.4% | NCI-H522 lung 78.7% | A549/ATCC NSCLC 30.2% | 786-0 renal 78.5% | COLO 205 colon 44.1%

CCN(CC)CCCC(C)Nc1c2c(nc3ccc(OC)cc13)CCCC2 (stereo not given)
inactive: NCI-H23 lung 87.7% | NCI-H226 lung 97.3% | NCI-H322M lung 90.6% | HOP-62 NSCLC 87.6% | NCI-H460 lung 92.7% | HOP-92 NSCLC 84.2% | NCI-H522 lung 112% | A549/ATCC NSCLC 108% | 786-0 renal 90.2% | COLO 205 colon 100%

Nc1nc(N)nc(NCc2ccccc2)n1
inactive: NCI-H23 lung 97.1% | NCI-H226 lung 95.4% | NCI-H322M lung 95.4% | HOP-62 NSCLC 105% | NCI-H460 lung 109% | HOP-92 NSCLC 108% | NCI-H522 lung 99.3% | A549/ATCC NSCLC 101% | 786-0 renal 102% | COLO 205 colon 119%

CC1(C)CN(c2cnc(C(=O)Nc3cc(F)cc4cccnc34)cn2)CCN1
inactive: NCI-H23 lung 88.8% | NCI-H226 lung 92.7% | NCI-H322M lung 85.4% | HOP-62 NSCLC 91.8% | NCI-H460 lung 82.5% | HOP-92 NSCLC 64.6% | NCI-H522 lung 41% | A549/ATCC NSCLC 92.5% | 786-0 renal 78.9% | COLO 205 colon 19.7%

COc1cc(-c2cc(=O)oc3cc(O)ccc23)c(OC)c2c1OCO2
inactive: NCI-H23 lung 83.5% | NCI-H226 lung 86.4% | NCI-H322M lung 89.4% | HOP-62 NSCLC 92.7% | NCI-H460 lung 88.9% | HOP-92 NSCLC 79% | NCI-H522 lung 81.7% | A549/ATCC NSCLC 87% | 786-0 renal 95.6% | COLO 205 colon 102%

N#C/C(=C\c1ccc(Br)cc1)n1nnc2cccc(F)c21
active: NCI-H460 lung -47% | HOP-92 NSCLC -23.7% | COLO 205 colon -12.5%
inactive: NCI-H23 lung 23.8% | NCI-H226 lung 41.9% | NCI-H322M lung 32.3% | HOP-62 NSCLC 40% | NCI-H522 lung 18.4% | A549/ATCC NSCLC 20.9% | 786-0 renal 11.2%

CCCCCCCCCCCC(=O)C(CCCCCCCCCC)C(=O)Nc1ccccc1 (stereo not given)
inactive: NCI-H23 lung 95.8% | NCI-H226 lung 97.1% | NCI-H322M lung 90.6% | HOP-62 NSCLC 96.8% | NCI-H460 lung 111% | HOP-92 NSCLC 102% | NCI-H522 lung 89.4% | A549/ATCC NSCLC 91.2% | 786-0 renal 107% | COLO 205 colon 108%

CCCc1cc2c(cc1Br)OCO2
inactive: NCI-H23 lung 96.2% | NCI-H226 lung 106% | NCI-H322M lung 108% | HOP-62 NSCLC 84% | NCI-H460 lung 106% | HOP-92 NSCLC 86.9% | NCI-H522 lung 87.9% | A549/ATCC NSCLC 80.7% | 786-0 renal 89.3% | COLO 205 colon 109%

C/C(=C(/c1ccccc1)c1ccc(OCC(O)CN2CCOCC2)cc1)c1ccccc1 (stereo not given)
inactive: NCI-H23 lung 101% | NCI-H226 lung 96.6% | NCI-H322M lung 95.4% | HOP-62 NSCLC 90.1% | NCI-H460 lung 92.6% | HOP-92 NSCLC 80.2% | NCI-H522 lung 73.3% | A549/ATCC NSCLC 87.2% | 786-0 renal 67.1% | COLO 205 colon 69.4%

CN1CCN(c2ccc3nc(-c4cc(C(C)(C)C)c(O)c(C(C)(C)C)c4)[nH]c3c2)CC1
active: NCI-H460 lung 3.88% | COLO 205 colon -56.7%
inactive: NCI-H23 lung 92.6% | NCI-H226 lung 96% | NCI-H322M lung 81% | HOP-62 NSCLC 69.8% | HOP-92 NSCLC 48.6% | NCI-H522 lung 75.5% | A549/ATCC NSCLC 53.4% | 786-0 renal 55.4%

COc1cc(CNC(=O)CCCCC[P+](c2ccccc2)(c2ccccc2)c2ccccc2)c(OC)c2c1OCO2
inactive: NCI-H23 lung 66.9% | NCI-H226 lung 88.3% | NCI-H322M lung 96.8% | HOP-62 NSCLC 90.1% | NCI-H460 lung 78.6% | HOP-92 NSCLC 23.5% | NCI-H522 lung 52.9% | A549/ATCC NSCLC 87.8% | 786-0 renal 96.3% | COLO 205 colon 45.8%

CCCCCCCCN1C(=O)/C(=c2\sc3n(c2=O)C2C(NN=3)N(CC)C(=O)N2CC)c2ccccc21 (stereo not given)
inactive: NCI-H23 lung 79.1% | NCI-H226 lung 91.9% | NCI-H322M lung 83% | HOP-62 NSCLC 47.3% | NCI-H460 lung 88% | HOP-92 NSCLC 62.7% | NCI-H522 lung 66.6% | A549/ATCC NSCLC 75.9% | 786-0 renal 65.7% | COLO 205 colon 104%

CCOC(=O)c1c(O)cc(-c2ccccc2)cc1-c1sc(N(C)Cc2ccccc2)nc1Cl
inactive: NCI-H23 lung 98.7% | NCI-H226 lung 94% | NCI-H322M lung 106% | HOP-62 NSCLC 104% | NCI-H460 lung 102% | HOP-92 NSCLC 91.3% | NCI-H522 lung 86.4% | A549/ATCC NSCLC 98.8% | COLO 205 colon 106%
active: 786-0 renal -97.1%
